Laboratory results published in PubChem BioAssay AID687001 (Broad Institute, 2013).
Measured potencies and affinities stand elsewhere. Active and inactive are the calls of the source.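 The calls were made as follows: active = signal-lowering compounds whose fitted half-maximal concentration is at or below twice the top tested dose in every run; inconclusive = runs disagree, flat 30 to 70% inhibition, or poor curve fit; inactive = the rest.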

These molecules were tested against Protein S100-A4 (Homo sapiens) (UniProt P26447) (assay: S100A4-myosin IIA binding inhibitor potency, dose response, biochemical, fluorescence polarization, cherry-picked hits (AID 687001;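 also: 0% = DMSO neutral control wells and -100% = TFP positive control wells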)). Conditions: FP, S100A4/TAMRA-myosin IIA peptide binding; series mostly up to 11 µM; activity change, negative = inhibition: at the top concentration.
Chain of Protein S100-A4 (Homo sapiens) (P26447 whole entry, looked up): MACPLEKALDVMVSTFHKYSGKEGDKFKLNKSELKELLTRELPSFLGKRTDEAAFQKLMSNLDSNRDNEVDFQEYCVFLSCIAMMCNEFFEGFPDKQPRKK

Activity change, negative = inhibition, inactive:
Cn1c(/C(C#N)=C(\O)c2cc(Cl)sc2Cl)nc2ccccc21 -2.38%
CC(OC(=O)C1CC(=O)N(Cc2ccco2)C1)C(=O)Nc1ccc(F)cc1Cl (centres undefined) -1.03%
COc1ccccc1NC(=S)NC(=O)Cc1ccccc1 -2.14%
O=C(c1cc2c(s1)-c1ccccc1S(=O)(=O)C2)N1CCN(Cc2ccccc2)CC1 3.56%
CCn1c(SCC(=O)O)nnc1-c1ccc2[nH]c(C)c(C)c2c1 -3.04%
COc1ccc(OC)c(NC(=O)CSc2nnc(CNC(=O)c3cc(OC)c(OC)c(OC)c3)o2)c1 -5.15%
C[C@@H]1CN([C@@H](C)CO)C(=O)c2cc(C#C[C@@H](C)O)cnc2O[C@H]1CN(C)C(=O)Cc1ccncc1 21%
CN1c2ccc(C3=CCCCC3)cc2[C@@H]2[C@@H](CCN2C(=O)C2CC2)[C@H]1CO -0.905% [at 10 µM]
CC(=O)Nc1ccc(Nc2nnc(-c3ccc(C)c(S(N)(=O)=O)c3)c3ccccc23)cc1 -7.44%
CCCC(=O)Nc1ccc2c(c1)OC[C@@H](C)N(Cc1ccncc1)C[C@H](C)[C@H](OC)CN(C)C2=O -1.51%
COc1cccc(CN2CC(C(=O)NCC3CCOCC3)CCC2=O)c1 (centres undefined) -0.108%
CC1(C)Cc2cccc(OCC(=O)N3CCN(c4cccc(C(F)(F)F)c4)CC3)c2O1 -1.22%
COc1ccc(CN(C)C[C@H]2Oc3c(NC(=O)Nc4ccccc4)cccc3C(=O)N([C@@H](C)CO)C[C@@H]2C)cc1 -1.55%
O=C(Nc1ccccc1F)N[C@H]1CC[C@H](CCNC(=O)C2CCCCC2)O[C@H]1CO 0.987%
CCOCCn1ccc2c(OCC(=O)Nc3ccccc3OC)cccc2c1=O -2.76%
CCc1ccc(NC(=O)C(C)OC(=O)c2ccc(NS(=O)(=O)c3ccc(C)c([N+](=O)[O-])c3)cc2)cc1 (centres undefined) 15.1%
CCN1C(=O)[C@H]2[C@@H](c3ccc(-c4ccc5c(c4)OCO5)c(OC)c3)N[C@@](C)(C(=O)OC)[C@H]2C1=O -4.5%
COC(=O)C[C@H]1CC[C@@H](NC(=O)Nc2cccc(OC)c2)[C@@H](CO)O1 -1.56%
CO[C@@H]1CC[C@H]2CCOc3c(C#N)cccc3C(=O)N(C)C[C@H](C)C(=O)N(C)C[C@H]1O2 -3.09%
Cc1cc(=O)n2nc(N3CCC(C(=O)NCc4ccccc4)CC3)sc2n1 13.9%
COc1ccccc1NC(=O)N[C@H]1C=C[C@H](CC(=O)N2CCC(Cc3ccccc3)CC2)O[C@@H]1CO -0.027%
COc1ccc(NC(=O)Nc2cccc3c2O[C@H](CN(C)Cc2ccc4c(c2)OCO4)[C@@H](C)CN([C@@H](C)CO)C3=O)cc1 9.31%
C[C@@H]1CN([C@@H](C)CO)C(=O)Cc2cc(NC(=O)CCN3CCOCC3)ccc2O[C@@H]1CN(C)C 0.267%
Cn1c(=O)c2sccc2n2c(CCCC(=O)N3CCN(c4ccccn4)CC3)nnc12 3.24%
Cc1oc(-c2ccc(Cl)cc2)nc1CS(=O)CC(=O)NCCCN1CCN(Cc2ccccc2)CC1 (centres undefined) -3.78%
N#C[C@@H]1[C@H](c2ccccc2C2=CCCCC2)[C@@H](CO)N1S(=O)(=O)c1cccc(F)c1 5.16%
COc1ccccc1CNC(=O)COC(=O)CSc1ccc(Cl)cc1 -3.44%
COc1cc(C(=O)NCCc2ncccc2C)ccc1OC1CCN(C(C)=O)CC1 -2.25%
CCc1ccc(C(=O)NNC(=O)c2cccc(N3C(=O)CCC3=O)c2)cc1 1.21%
CCOC(=O)N1CCN(C(=O)COc2ccc3oc4c(c3c2)CCCC4)CC1 0.733%
CCOc1ccc(C2C(C(=O)c3ccco3)=C(O)C(=O)N2CCN2CCOCC2)cc1OCC (centres undefined) 3.37%
Cc1nc2ccccc2nc1CC(O)(c1ccccc1)c1ccccc1 -2.59%
O=C(c1ccncc1)N1C[C@@H]2[C@H](c3ccccc31)[C@@H](CO)N2C(=O)CN1CCOCC1 0.53%
COc1ccc2c(c1)C=CC1(O2)N(CCO)c2ccccc2C1(C)C (centres undefined) 112%
CCOc1ccc(/C=N/NC(=O)c2ccccc2C)cc1CN1CC2CC(C1)c1cccc(=O)n1C2 (centres undefined) -2.24%
COc1ccc(CN2CC3(CN(C(=O)c4ccccc4)C3)c3c([nH]c4cc(OC)ccc34)[C@H]2CO)cc1 16.1%
COc1ccc(C#Cc2ccc([C@H]3[C@H]4CN(C(=O)Nc5ccccc5)CCCCN4[C@H]3CO)cc2)cc1 21.1%
CC(C)[C@H](NC(=O)c1ccccc1F)C(=O)NCc1ccc(S(N)(=O)=O)cc1 -2.08%
COC(=O)c1ccc2c(=O)n(CCN3CCOCC3)c(SCC(=O)Nc3ccccc3Cl)nc2c1 -4.05%
